According to PubChem BioAssay AID2314 (National Center for Advancing Translational Sciences (NCATS), 2010):
“And” between values parts separate entries of the source, which are not always exact repeats. Equal values may be shown once. Out of some 300,000 compounds screened, about 37,000 (12%) were called active. For the sample, actives were picked, then their nearest neighbours and some compounds at random. Unmarked numbers belong to inactive results. Cut-off read from the data, not from the text of the source: active = max response mostly above about 13% (no sharp cut-off); inactive = mostly below about 14%.

test: Cycloheximide Counterscreen for Small Molecule Inhibitors of Shiga Toxin; conditions: cell reporter, cycloheximide protein synthesis inhibition counterscreen; active compounds read high; note: read at 38.3 µM for the half of the compounds with a filed dose; 0% is about no effect

Row | SMILES | max response
1 | O=C(CCN1C(=O)c2ccccc2C1=O)NCCCn1ccnc1 | 4.07%
2 | Cc1cc(N=Nc2ccc3ccccc3c2)ccc1O | 46.6% (active)
3 | CCCCCn1c(=O)c(C(=O)Nc2c(C)n(C)n(-c3ccccc3)c2=O)c(O)c2ccccc21 | -1.67%
4 | Cn1c(CCC(=O)OCC(=O)NCc2ccccc2Cl)nc(=O)c2ccccc21 | -1.91%
5 | COc1ccc(C2CC(c3cccs3)=NN2c2ccc(F)cc2)cc1OC (stereo unspecified) | 15.3%
6 | Cn1ccc(NC(=O)Nc2ccc(Cl)cc2)n1 | 36.8% (active)
7 | COCCNC(=O)C1CCN(C(=O)C2CC(=O)N(c3ccc(C)cc3)C2)CC1 (stereo unspecified) | 1.44%
8 | OC(CN=c1sc2ccccc2n1CC(O)COc1ccccc1)COc1ccccc1 (stereo unspecified) | 0.416%
9 | CCn1c2ccc(F)cc2c2nnc(SCCN3CCOCC3)nc21 | 8.52%
10 | COc1ccc(CCNc2nc3ccc(C)cc3n3cnnc23)cc1OC | -4.65%
11 | CC(C)c1nnc(NC(=O)C2CC(=O)N(CCc3ccc(F)cc3)C2)s1 (stereo unspecified) | -6.02%
12 | CCC(=O)Nc1ccc(-c2ccc(N3CCCCC3)nn2)cc1 | 42.9% (active)
13 | O=C(CSc1nnc2ccc(-c3ccncc3)nn12)N1CCCCC1 | -4.64%
14 | O=C(c1ccc(Cl)c(Cl)c1)N1CCCC1 | -2.63%
15 | Cc1c(-c2ccccc2)cn2c1-c1ccc(C)n1CC2 | -3.8%
16 | CCN1CCc2nc(NC(=O)c3cc(F)c(F)cc3Cl)sc2C1 | 18.8% (active)
17 | CCOC(=O)N1CCN(S(=O)(=O)c2ccc(Br)cc2)CC1 | -0.649%
18 | O=C(C1=C(O)C(=O)N(c2ncccn2)C1c1cccs1)c1ccco1 (stereo unspecified) | 0.951%
19 | COc1cc(C(CCN2CCN(c3ccccc3)CC2)c2c(OC)cc(OC)c3ccc(=O)oc23)cc(OC)c1OC (stereo unspecified) | -1.52% and 15.6%
20 | C/C(N)=C(/C#N)C(=O)COC(=O)c1cc(-c2cccc(Br)c2)nc2ccccc12 | 0.776%
21 | Cc1ccc(S(=O)(=O)c2nc(-c3cccs3)oc2NCc2cccnc2)cc1 | 7.52%
22 | O=C(Cc1c(F)cccc1Cl)Nc1ccc(-n2cnnn2)cc1 | 8.09%
23 | CCOC(=O)c1cc2c(nc1NC(=S)Nc1ccccc1)CC(C)(CC)OC2 (stereo unspecified) | -1.51%
24 | CCS(=O)(=O)n1nc(-c2ccccc2)nc1SCc1ccccc1 | 62.5% (active)

Row | SMILES | max response
25 | COc1ccc(Oc2coc3cc(OC(=O)c4cncc(Br)c4)ccc3c2=O)cc1 | 5.74%
26 | Cc1ccc(CSCC2Nc3ccc(C(=O)N4CCN(c5ccc(F)cc5)CC4)cc3NC2=O)cc1 (stereo unspecified) | -5.97%
27 | Cc1cccc(C2C3=C(CCCC3=O)N=C3c4ccccc4C(=O)C32)c1 (stereo unspecified) | -3.21%
28 | O=c1c2ccccc2c(-c2ccc(Br)cc2)nn1Cc1ccccc1 | -1.69%
29 | Cc1nc(N2CCOCC2)c2c(C)c(C(=O)Nc3ccc(C(F)(F)F)cc3)sc2n1 | -1.52%
30 | Cc1cc2c(=O)n(CC(=O)NCC(=O)Nc3ccc(C(C)C)cc3)cnc2s1 | -5.28%
31 | Cc1ccc(-c2noc(CCC(N)=O)n2)cc1 | 15.6% (active)
32 | COc1ccc(C(=O)CSc2nnc(-c3ccco3)o2)cc1 | 11.4%
33 | CCOc1ccc(C(=O)Nc2cccc(-c3ccc4nncn4n3)c2)cc1 | -0.39%
34 | O=C(Nn1cnc2ccccc2c1=O)c1ccc([N+](=O)[O-])cc1Cl | 3.29%
35 | COc1ccc(Cn2c(=O)sc3ccccc32)cc1OC | -0.76%
36 | O=c1cc(CN2CCN(S(=O)(=O)/C=C/c3ccccc3)CC2)c2ccc(O)cc2o1 | -1.39%
37 | Cc1cc(S(=O)(=O)NCC(C)C)ccc1OCC(=O)NC1CC1 | 1.55%
38 | COC(=O)c1ccccc1NC(=O)CSc1nnnn1C | 3.16%
39 | COc1ccc(NC(=O)c2cc([N+](=O)[O-])ccc2NC(=O)CNC2CCCCC2C)c(OC)c1 (stereo unspecified) | -4.84%
40 | COc1ccc(/C=N/NC(=O)c2ccc3c(c2)OCCO3)c(OC)c1 | 56% (active)
41 | CCOCCCNC(=O)c1cn(CC(C)C)c(=O)c2c1c1ccccc1n2C | 1.59%
42 | CC(=O)c1sc(NC(=O)c2ccc(C)cc2)nc1C | 54.3% (active)
43 | CCCCOC(=O)c1[nH]c(C)c(C(=O)OC)c1C | 60.6% (active)
44 | CCOc1ccc(CN2CCN(Cc3ccc4cc(F)ccc4n3)CC2CCO)cc1 (stereo unspecified) | -3.76%
45 | CC1(C)C(C=C(Cl)Cl)C1C(=O)NC(O)C(=O)c1ccccc1 (stereo unspecified) | -3.63%
46 | COc1ccc(C(=O)CN(C(=O)c2ccc(Cl)cc2)N2C(=O)c3ccccc3C2=O)cc1 | -2.08%
47 | OCCNCc1cccc(OCc2ccccc2Cl)c1 | -3.04%
48 | O=C(NCCCNC(=O)c1ccccc1Cl)c1cnccn1 | -1.06%

Row | SMILES | max response
49 | Cc1nn(-c2ccccc2)c(Cl)c1C(=O)Nc1ccccc1 | 24.4% (active)
50 | O=C(Cc1c(F)cccc1Cl)N1CCN(C(=O)c2ccco2)CC1 | -3.56%
51 | Cc1ccccc1CNC(=O)CCC(=O)N1Cc2ccccc2Oc2ncccc21 | -2.36%
52 | Cc1nc(C)c(-c2csc(NCCc3ccccc3)n2)s1 | 13.4% (active)
53 | c1ccc(CCc2nc(-c3ccncc3)no2)cc1 | 30.3% (active)
54 | CC(=O)c1ccc(NC(=O)CSC(=S)N2CCCC2)cc1 | 20.5% (active)
55 | Cc1nnc(NCCO)c2ccccc12 | 4.14%
56 | Cc1ccccc1OC/C(O)=C(\C#N)c1nc2ccccc2[nH]1 | 0.892%
57 | CCOC(=O)COc1nc(C)cc(C(F)(F)F)c1C#N | -3.74%
58 | O=C(/C=C/c1ccccc1)c1ccoc1 | 40.4% (active)
59 | Cc1cccc(C(=O)c2cccc(C)c2)c1 | 0.416%
60 | CN1C2CCC1/C(=C\c1ccccc1Cl)C(=O)/C2=C\c1ccccc1Cl | -1.18%
61 | Cc1cc(Br)ccc1NC(=O)c1sc2ncn(CC(=O)N3CCN(c4ccccn4)CC3)c(=O)c2c1C | -5.58%
62 | Cc1ccc(N(C(=O)CNC(=O)c2ccco2)C(C(=O)NC2CCCC2)c2ccncc2)cc1 (stereo unspecified) | -1.23%
63 | CC(=O)c1ccc(N2Cc3ccccc3C2)cc1 | 29.2% (active)
64 | COc1ccc(CN(Cc2ccc(OC)cc2)C(=O)c2cccs2)cc1 | 4.04%
65 | Cc1ccc(S(=O)(=O)NCCC(=O)Nc2cccc(S(N)(=O)=O)c2)cc1C | -4.85%
66 | O=C(/C=N/O)Nc1ccccc1 | -2.41%
67 | COc1ccc(S(=O)(=O)N2CCN(c3ccc(F)cc3)CC2)cc1-c1noc(C)n1 | 10.5%
68 | COc1ccc(/C=C/C(=O)c2ccc(OC)cc2O)cc1 | 41.2% (active)
69 | Cc1nc2nc(SCC(=O)c3ccccc3)[nH]c2cc1Br | 1.25%
70 | Cc1cnc(C)c(N2CCN(C(=O)C3CCC(=O)N(CCc4cccc(F)c4)C3)CC2)n1 (stereo unspecified) | -0.816%
71 | CC1(C)CC(=O)c2c(n(S(=O)(=O)c3ccccc3)c3ccc(NS(=O)(=O)c4ccccc4)cc23)C1 | -1.24%
72 | Cc1ccc(/C=C(\C#N)C(=O)Nc2cccc3ncccc23)o1 | -2.46%

Row | SMILES | max response
73 | Cc1ccccc1OCC(=O)Nc1ccc(S(=O)(=O)N2CCOCC2)cc1 | 4.38%
74 | CC1CCN(S(=O)(=O)c2ccc(NC(=O)C3CC(=O)N(c4ccccc4)C3)cc2)CC1 (stereo unspecified) | -2.49%
75 | COc1cccc(NC(=O)c2nn(C34CC5CC(CC(C5)C3)C4)cc2[N+](=O)[O-])c1 | 13.1%
76 | COc1c(O)c2c(=O)cc(OC)c3c4c(OC)cc(=O)c5c(O)c(OC)c6c(c(c1C[C@@](C)(O)[C@H]6C(C)=O)c23)c54 | 2.19%
77 | CNC(=O)c1ccc(NC(=O)c2cccc(C(F)(F)F)c2)cc1 | 8.58%
78 | O=C(O)Cc1sc(-c2ccccc2)nc1-c1cccs1 | 16.4%
79 | COCCCNC(=O)/C(C#N)=C/c1c(N2CCCCCC2)nc2ccccn2c1=O | 5.95%
80 | CC(C)(C)SCCNC(=O)c1cccc([N+](=O)[O-])c1 | 19.6% (active)
81 | CC(=O)Oc1ccc(NC(=O)CCC2CCCCC2)c(C(=O)O)c1 | -3.07%
82 | COC(=O)C1=CN(Cc2ccc(OC)c(OC)c2)C=C(C(=O)OC)C1c1cccs1 | 8.87%
83 | CCCn1c(CCNc2nc(-c3ccc(OC)cc3)cs2)nc2ccccc21 | 6.09% (active)
84 | Cc1ccc(C)c(NC(=S)NNC(=S)Nc2ccc(C(C)C)cc2)c1 | 31% (active)
85 | Cc1ccc(CN(CC(=O)NCC2CCCO2)S(=O)(=O)c2ccc(C)cc2)cc1 (stereo unspecified) | -1.68%
86 | COc1ccc(CNc2nnnn2C)cc1 | -1.69%
87 | O=C(O)CSCc1nc2ccccc2s1 | 27.6% (active)
88 | COC(=O)/C(NC(C)=O)=C(\C)c1ccc(Cl)cc1 | 1.02%
89 | CCNC(=O)NC(=O)C(C)OC(=O)c1cc(S(=O)(=O)N2CCCCCC2)ccc1OC (stereo unspecified) | 15.1%
90 | COC(=O)CC1=NN(c2ccccc2)C(=O)C1 | -2%
91 | O=C(CSc1ccccc1)Nc1nnc(/C=C/c2ccccc2)s1 | 0.905%
92 | Cc1ccc(C)c(NC(=O)CSc2nc3c(oc4ccccc43)c(=O)n2-c2ccccc2)c1 | 0.718%
93 | CCc1ccc(N(CC(=O)NCc2cccnc2)S(=O)(=O)c2ccccc2)cc1 | 9.39%
94 | Nc1ccc(-c2sc(N)nc2-c2ccccc2)cc1 | 1.13%
95 | Cc1ccc(N(NC(=O)C(C)(C)O)C(=O)c2ccccc2)cc1C | -3.59%
96 | O=C(Nc1cccnc1)c1cc([N+](=O)[O-])ccc1Cl | -2.56%
